Source: PubChem (several laboratories)
Rows were chosen to be rich in hits. Some 3.8% of all compounds tested hit in one or more screens of this group.
NTR1 agonist = activates human neurotensin receptor 1 | activation, % at 20 µM | P30989 | AID 493036 | NTR1-U2OS beta-arrestin-GFP spot imaging, agonist mode | hit rate 0.17% among 330,000;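 active = activation at or above 40% of the spot to cytoplasm intensity ratio, with at least 20 cells analyzed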;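 also: 0% = DMSO without peptide and 100% = 100 nM NTR1 peptide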
Target sequence (P30989 whole entry, looked up): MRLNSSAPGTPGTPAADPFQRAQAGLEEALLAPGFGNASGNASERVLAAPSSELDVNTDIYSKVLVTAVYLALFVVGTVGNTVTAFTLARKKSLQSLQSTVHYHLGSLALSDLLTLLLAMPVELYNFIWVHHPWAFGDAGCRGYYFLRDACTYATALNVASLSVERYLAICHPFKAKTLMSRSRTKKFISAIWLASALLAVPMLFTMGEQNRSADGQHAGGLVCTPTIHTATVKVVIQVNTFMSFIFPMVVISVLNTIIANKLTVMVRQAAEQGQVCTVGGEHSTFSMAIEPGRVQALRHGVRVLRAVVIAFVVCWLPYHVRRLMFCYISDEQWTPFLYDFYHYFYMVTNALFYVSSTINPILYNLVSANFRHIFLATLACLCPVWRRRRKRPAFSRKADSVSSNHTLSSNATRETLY
Beta cell apopt = blocks beta cell apoptosis. INS-1E cytokine-induced death, ATP luminescence, 48 h; percent of positive-control rescue, neutral wells zero. AID 435005. protection from apoptosis, % (no concentration beside the values). hit rate 0.8% among 300,000;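 active = Every replicate reaches about 75%, or at least half do and their mean reaches it too, limit read from the data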;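 also: 0% = cytokine-treated negative control wells and 100% = positive control rescue; higher means more ATP so stronger rescue from cytokine killing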
Mdm2-MdmX inh = inhibitors of human Mdm2/MdmX interaction; AID 485346; inhibition, % at 8 µM; SaOS-2 split-luciferase Mdm2/MdmX complementation, luminescence; hit rate 3% among 330,000;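 active = inhibition of at least 50% at 8 µM in the primary screen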
697 NFkB inh = lowers PMA/ionomycin-induced NF-kB signal in 697 B cells; 697 B-cell NF-kB luciferase reporter, 16 h; inhibition, % at 4 µM; hit rate 0.33% among 330,000; in the data active = inhibition above about 35%
Jurkat NFkB inh = inhibitors of the PMA/ionomycin-induced NF-kB reporter in Jurkat cells; PMA/ionomycin-induced NF-kB luciferase reporter, luminescence; inhibition, % at 4 µM; hit rate 0.53% among 330,000; AID 435003; in the data active = inhibition above about 50%
A1 inh = inhibitors of the anti-apoptotic protein A1, read as caspase activation | AID 2462 | hit rate 0.066% among 330,000 | caspase activation, % (no concentration beside the values) | MEF A1-2A-BIM cells, Caspase-Glo 3/7 luminescence, 3 h; percent of clofoctol response, vehicle zero;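 active = over half of replicate activation scores above 10%, or exactly half above 10 with the replicate mean above 10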
Jurkat NFkB conf = inhibitors of the PMA/ionomycin-induced NF-kB reporter in Jurkat cells, retest; inhibition, % at 4 µM; Jurkat NF-kB luciferase, 16 h; hit rate 27% among 2,700; shares compounds with Jurkat NFkB inh;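 active = inhibition reaching about 45% at 4 µM in either replicate, limit read from the data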;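 also: plate controls were PMA/ionomycin stimulated DMSO wells for no effect and unstimulated DMSO wells for full effect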
697 NFkB conf = lowers PMA/ionomycin-induced NF-kB signal in 697 B cells | 697 B-cell NF-kB luciferase, 16 h | AID 449746 | shares compounds with 697 NFkB inh | hit rate 35% among 2,000 | inhibition, % at 4 µM; in the data active = inhibition mostly above about 28%, no sharp cut-off; inactive = mostly below about 22%
Mdm2 MdmX conf = confirmation of human Mdm2/MdmX interaction inhibitors. shares compounds with Mdm2-MdmX inh. Mdm2-MdmX binding, luminescent assay. inhibition, % at 8 µM. hit rate 55% among 10,000; in the data active = inhibition above about 40%
Full FLuc ctr = inhibits full-length luciferase, flagging false Mdm2/MdmX hits. inhibition, % at 8 µM. SaOS-2 full-length luciferase counterscreen, luminescence. shares compounds with Mdm2-MdmX inh. AID 504607. hit rate 77% among 6,200;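 active = mean inhibition at 8 µM reaching about 37%, which flags the compound as non-specific, limit read from the data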;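 also: p53-null SaOS-2 cells with luciferase driven by a doxycycline-inducible promoter; compound on cells about two nights before reading with doxycycline added after day one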
Active calls of the source: *; / = no result given.

SMILES | NTR1 agonist | Beta cell apopt | Mdm2-MdmX inh | 697 NFkB inh | Jurkat NFkB inh | A1 inh | Jurkat NFkB conf | Mdm2 MdmX conf | Full FLuc ctr | others
C(=N\Nc1nc2ccccc2s1)/c1ccc2c(c1)OCO2 | 9.2 | -3.1 | -208.7 | -332.9 | -204.6 | -0.3 | -90.6 | / | / | 697 NFkB conf=-264.2
COc1ccc(-n2nc(C(=O)NCC(=O)Nc3cc(OC)c(OC)c(OC)c3)c3ccccc3c2=O)cc1OC | 2.2 | -4.5 | 69.7* | 30.5 | 56.8* | -2.9 | -7.8 | 66.5* | 68.1*
C[C@H](CO)N1C[C@H](C)[C@@H](CN(C)S(=O)(=O)c2ccc(F)cc2)Oc2ccc(NC(=O)Nc3ccccc3)cc2C1=O | 0.4 | -6.3 | 33.7 | 24.0 | -2.1 | -0.6 | / | / | /
CCCCOc1ccc(C(=O)OCC(=O)NC2CCCC2)cc1 | 2.4 | 1.6 | 2.8 | -9.0 | 5.6 | 0.6 | / | / | /
Cc1nc(Cc2nnc(SCC(=O)Nc3c(C)cccc3C)o2)cs1 | -0.8 | -6.2 | -25.9 | 9.6 | 4.1 | 0.4 | / | / | /
Cc1occc1C(=O)NNC(=O)CN1C(=O)NC2(CCCCC2)C1=O | -1.1 | / | -13.0 | 5.2 | -2.5 | / | / | / | /
COc1cccc2sc(Nc3nc(-c4ccncc4)cs3)nc12 | 3.0 | 34.4 | 61.0* | -28.3 | 60.3* | 0.4 | 35.0 | 45.9* | 51.0*
COc1ccc([C@H]2CC(=O)C=C(c3ccc4ncccc4c3)C2)cc1 | 7.8 | 0.2 | 19.4 | -64.6 | 48.4 | 0.0 | / | / | /
CCCCCN=C(N)N/N=C/c1c[nH]c2ccc(OC)cc12 | 11.3 | 55.9 | 99.0* | -12.6 | 99.6* | -0.1 | 30.8 | 97.6* | 30.4
CC(C)c1ccc(NC(=O)c2csnn2)cc1 | 2.3 | 1.9 | -86.8 | -175.4 | -161.9 | -2.2 | -109.2 | / | /
COc1cccc2sc(Nc3nnc(-c4ccccc4Cl)o3)nc12 | 6.5 | / | 65.0* | -29.8 | 57.7* | -4.8 | 45.4 | 65.0* | 53.8*
O=C(NC1CCN(Cc2ccccc2)CC1)c1ccccc1 | 0.6 | / | 4.5 | -12.9 | -9.9 | 0.3 | / | / | /
CC(C)=NOc1nc(NC(=O)NS(=O)(=O)c2ccccc2Cl)nc(N(C)C)n1 | 0.5 | / | 3.8 | -4.4 | 4.6 | 0.7 | / | / | /
CCN(CC)c1ccc(-c2nn3c(-c4n[nH]c5c4CCC5)nnc3s2)cc1 | 17.3 | 41.9 | 50.8* | -9.0 | 58.3* | 1.1 | 54.0* | 59.0* | 102.1*
C=C(C)COc1ccc(-c2[nH]ncc2-c2ccc(OC)c(OC)c2)c(O)c1 | 13.2 | 23.8 | 65.6* | -60.2 | 63.7* | 0.0 | 62.4* | 59.8* | 55.9*
COc1ccc(/C=N/NC(=O)COc2ccccc2-c2ccccc2)cc1 | 4.8 | 31.8 | 55.9* | 19.9 | 55.9* | -0.1 | 47.4* | 67.8* | 90.5*
O=C(O)c1ccc(N/N=C/c2ccc(-c3ccccc3Cl)o2)cc1 | 1.4 | -9.8 | -124.2 | -250.3 | -102.8 | -7.9 | / | / | / | 697 NFkB conf=-106.8
COc1ccccc1N1CCN(C(=O)C2c3ccccc3Oc3ccccc32)CC1 | 8.0 | 35.5 | 64.3* | -29.3 | 55.2* | 0.4 | 44.5 | 56.0* | 88.8*
COc1cc(NS(=O)(=O)c2ccc(OC)c(C)c2C)c(OC)cc1Cl | 4.8 | 28.6 | 51.2* | -44.3 | 58.4* | -0.3 | 50.9* | 55.0* | 63.2*
Cc1nc(SCC(=O)Nc2nc3ccccc3s2)c(C#N)c(C)c1C | 0.4 | 13.6 | 100.2* | 32.7 | 89.5* | -2.1 | 89.0* | 100.1* | 53.3*
CC(=O)N1c2ccc(S(=O)(=O)N3CCCC3)cc2CC1C(=O)Nc1cc(C)cc(C)c1 (stereo not given) | 0.3 | / | -9.1 | 3.6 | 8.3 | -1.4 | / | / | /
COc1ccc(N/C=C/C(=O)c2ccc(Cl)cc2)cc1 | 2.4 | 2.0 | -124.6 | -194.7 | -174.2 | -4.4 | -1.2 | / | /
CCOc1ccc(C(=O)N/N=C(/C)C2C(=O)c3ccccc3C2=O)cc1 | -0.8 | 4.5 | -3.6 | -2.1 | 9.6 | -2.4 | / | / | /
CCN(CC)c1ccc2nc3ccc(N)cc3[n+](-c3ccccc3)c2c1 | 16.8 | / | 91.7* | 20.2 | 82.8* | / | 68.4* | 92.8* | 23.6
C/C(=N\NC(=O)c1cccc2ccccc12)c1ccccn1 | 1.0 | / | 95.9* | -30.2 | 95.3* | / | 17.7 | 37.6 | 29.9
SMILES | NTR1 agonist | Beta cell apopt | Mdm2-MdmX inh | 697 NFkB inh | Jurkat NFkB inh | A1 inh | Jurkat NFkB conf | Mdm2 MdmX conf | Full FLuc ctr | others
COc1cccc2sc(=NC(=O)CS(=O)(=O)c3ccc(Cl)cc3)n(C)c12 | 12.6 | / | -3.2 | -33.8 | 39.7 | 0.0 | / | / | /
CCNC(=O)CCn1nc(-c2ccc(C)cc2)c2ccccc2c1=O | 0.6 | -5.5 | 12.9 | -13.1 | 8.2 | 0.9 | / | / | /
Cc1ccc2c(c1)Cc1nc3ccccc3nc1-2 | 3.5 | 2.0 | -68.3 | -262.3 | -188.5 | -7.3 | -81.4 | / | / | 697 NFkB conf=-252.0
CCOC(=O)Cn1c(S(=O)(=O)Cc2ccccc2Cl)nc(-c2ccccc2)c1-c1ccccc1 | 1.2 | 23.8 | 33.2 | -0.7 | 6.6 | 0.6 | / | / | /
O=C(CN1C(=O)S/C(=C\C=C\c2ccccc2)C1=O)N1CCCCC1 | 1.5 | 10.1 | 25.1 | 3.5 | 10.8 | -1.1 | / | / | /
C(=N\Nc1nc(Nc2ccccc2)nc(N2CCOCC2)n1)/c1c[nH]c2ccccc12 | 15.0 | / | 51.6* | 60.5* | 82.0* | 0.0 | -3.2 | 34.4 | / | 697 NFkB conf=49.0*
C/C(=N/NC(=O)c1ccc(C(C)(C)C)cc1)c1ccccn1 | 2.6 | 111.1* | 93.2* | -142.9 | 99.5* | -3.7 | 0.1 | 43.5* | 55.3*
CC1=C(C(=O)Nc2cccc(F)c2)C(c2ccsc2)C2=C(CC(C)(C)CC2=O)N1 (stereo not given) | 1.2 | 11.0 | 54.2* | -33.3 | 50.4* | 0.3 | 6.8 | 53.6* | 55.2*
CCOC(=O)C(C)Oc1cccc2c(=O)n(CC(=O)NCc3ccccc3)ccc12 (stereo not given) | 0.6 | 13.3 | 66.3* | -17.3 | 71.8* | -0.4 | 57.5* | 50.0* | 66.8*
CCOc1cc(S(=O)(=O)N2CC=C(c3ccc(F)cc3)CC2)c(OCC)cc1-n1cnnn1 | 0.8 | 31.5 | 53.0* | -61.1 | 55.6* | -0.4 | 23.0 | 52.7* | 81.9*
CCCn1nc(NS(=O)(=O)c2cccc3nonc23)c2cc3cccc(C)c3nc21 | 3.9 | -0.9 | 12.8 | 4.6 | 4.6 | -2.5 | / | / | /
COc1cc(OC)cc(C(=O)NCC(=O)OC2CCCCC2=O)c1 (stereo not given) | -0.1 | -5.3 | -12.0 | 15.9 | 2.1 | 0.0 | / | / | /
COc1ccc(CCNc2c(C)c(C)nc3ncnn23)cc1 | 4.9 | 100.5* | 50.4* | 89.4* | 69.6* | 0.9 | 65.0* | 46.0* | 69.2* | 697 NFkB conf=54.0*
CN(C)c1ccc(-c2nn3c(-c4ccccc4Cl)nnc3s2)cc1 | 4.7 | 5.8 | 53.3* | 24.7 | 75.1* | -0.1 | 63.4* | 65.5* | 64.6*
